From PubChem BioAssay AID624170 (National Center for Advancing Translational Sciences (NCATS), 2012)
Among all 410,000 compounds or so, about 850 (0.21%) were called active. Not shown: some 2% with an inconclusive outcome. The call rests on the fitted dose curve; in most records, active means well fitted inhibition curve with a large enough effect; inconclusive means small, poorly fitted or top-dose-only effect, or another doubt; inactive means no such curve, though single readings can be large or run the other way. Shown is part of a subset that was picked to be rich in actives. Entries that show only a call come without a potency.

target: Glutaminase kidney isoform, mitochondrial (Homo sapiens) (UniProt O94925); assay: qHTS for Inhibitors of Glutaminase (GLS); conditions: GLS enzymatic activity, qHTS titration; series mostly up to 45.5 µM
Sequence (O94925 whole entry, looked up, canonical isoform): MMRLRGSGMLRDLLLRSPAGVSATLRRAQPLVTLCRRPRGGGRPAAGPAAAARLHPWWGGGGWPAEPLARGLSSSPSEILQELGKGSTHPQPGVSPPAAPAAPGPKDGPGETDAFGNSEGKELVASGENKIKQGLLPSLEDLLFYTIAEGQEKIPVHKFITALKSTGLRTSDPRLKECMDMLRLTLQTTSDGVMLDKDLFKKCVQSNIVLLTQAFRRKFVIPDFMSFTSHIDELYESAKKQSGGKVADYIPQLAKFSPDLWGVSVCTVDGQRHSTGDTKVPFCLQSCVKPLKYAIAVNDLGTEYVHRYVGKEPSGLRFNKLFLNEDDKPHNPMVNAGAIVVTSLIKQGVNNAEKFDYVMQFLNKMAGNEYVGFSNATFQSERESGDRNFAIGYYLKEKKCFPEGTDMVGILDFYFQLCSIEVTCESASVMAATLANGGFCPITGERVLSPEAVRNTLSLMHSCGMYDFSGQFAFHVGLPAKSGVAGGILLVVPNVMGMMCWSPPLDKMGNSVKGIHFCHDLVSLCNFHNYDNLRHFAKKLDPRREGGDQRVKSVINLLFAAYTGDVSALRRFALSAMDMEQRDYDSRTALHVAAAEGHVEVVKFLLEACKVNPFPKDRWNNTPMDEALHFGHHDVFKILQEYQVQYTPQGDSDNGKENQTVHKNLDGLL
Method in brief: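 Human kidney-isoform GLS in 45 mM KH2PO4 pH 8.2, 0.02% Tween-20, with compound, started with 1mM L-Glutamine (added stock). Glutamate oxidase/HRP/Amplex red coupled fluorescence read at start and after 30 min at RT.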
Potency means the concentration at half of the fitted maximal effect.

Row | Compound | Potency
1 | COc1ccc(C2(C#N)CCC(C(=O)O)CC2)cc1OC1CCCC1 (stereo not drawn) | inactive
2 | COc1ccc(C)cc1N(C)C(=O)c1c(C)oc2ncnc(N3CCOCC3)c12 | inactive
3 | COc1cc(C[C@H]2NCCc3cc(O)c(O)cc32)cc(OC)c1OC | inactive
4 | COc1ccc(C2/C(=C(/O)c3ccccc3)C(=O)C(=O)N2c2ncccn2)cc1OC (stereo not drawn) | 8.91 µM (active)
5 | CCCC[C@H]1C(=O)N(c2ccccc2)N(c2ccc(O)cc2)C1=O | inactive
6 | O=C(O)CCC(=O)O | inactive
7 | CN1C(=O)C[C@H](c2ccccc2)C1=O | inactive
8 | Cc1c(O)cc2c(c1C)O[C@](C)(CCC[C@H](C)CCC[C@H](C)CCCC(C)C)CC2 | inactive
9 | CCOc1ccc(NC(=O)c2c(NC(=O)Cc3ccccc3)sc3c2CCC(C)C3)cc1 (stereo not drawn) | inactive
10 | C=C1C(=CC=C2CCC[C@]3(C)[C@@H]([C@H](C)C=C[C@H](C)C(C)C)CC[C@@H]23)C[C@@H](O)C[C@@H]1O | inactive
11 | CC(=O)Oc1ccccc1C(=O)Nc1ncc([N+](=O)[O-])s1 | inactive
12 | Cc1ccccc1NC(=O)c1cc2c([nH]c1=O)CC(C)(C)CC2=O | inactive
13 | O=C(CC1Oc2ccccc2NC1=O)NCc1ccc(F)cc1 (stereo not drawn) | inactive
14 | O=C(Nc1ccc(O)cc1)c1ccccc1O | inactive
15 | CCN(CC)C(=O)CSc1nc2ccsc2c(=O)n1Cc1ccccc1Cl | inactive
16 | C=CC1=C(C(=O)O)N2C(=O)[C@@H](NC(=O)/C(=N/OCC(=O)O)c3csc(N)n3)[C@H]2SC1 | 12.6 µM (active)
17 | CCC1CCCCN1C(=O)CSc1nc2c(c(=O)n(C)c(=O)n2C)n1C (stereo not drawn) | inactive
18 | CCOc1ccc(NS(=O)(=O)c2ccc(N)cc2)nn1 | inactive
19 | Cc1cccc(CCNC(=O)c2ccc3c(c2)nc2n3CCC(C)C2)c1 (stereo not drawn) | inactive
20 | COc1ccc(CNC(=O)C(Cc2ccccc2)n2cccc2)cc1 (stereo not drawn) | inactive
21 | COc1cc(NC(=O)c2nn(-c3ccc(C)cc3)c(=O)c3c2c2ccccc2n3C)cc(OC)c1OC | inactive
22 | Cc1ccc(CSc2nc3ccsc3c(=O)n2CCC(C)C)cc1 | inactive
23 | CCOC(=O)c1c(C)oc2nc(C)nc(N3CCN(c4ccc(OC)cc4)CC3)c12 | inactive

Row | Compound | Potency
24 | CCOc1ccc(-n2c(O)c(/C=N/Nc3nc(C)cc(C)n3)c3ccccc3c2=O)cc1 | 11.2 µM (active)
25 | CCOc1cccc(CC(=O)N2CCc3c([nH]c4ccccc34)C2c2ccc(F)cc2)c1OCC (stereo not drawn) | inactive
26 | CCC[C@H]1C(=O)N2C(N(C)C)=Nc3ccc(C)cc3N2C1=O | inactive
27 | Cc1ccc(S(=O)(=O)n2nc(C)c(S(=O)(=O)N3CCCCCC3)c2C)cc1 | inactive
28 | CC(=O)NC(=O)c1ccccc1O | inactive
29 | COc1cccc(CC(=O)N2CCCC(CCC(=O)N3CCN(c4ccccn4)CC3)C2)c1 (stereo not drawn) | inactive
30 | Cc1ccnc(SC2CC(=O)N(c3ccccc3)C2=O)n1 (stereo not drawn) | inactive
31 | Cn1c(SCC(=O)N/N=C/c2ccc(O)c(O)c2)nc2ccccc21 | 17.8 µM (active)
32 | O=S(=O)(N1CCCCC1)N1CCNCC1 | 15.8 µM (active)
33 | C[N+](C)(CCOc1ccccc1)Cc1cccs1 (tested in a mixture with another compound) | inactive
34 | COc1ccc(N2CCN(S(=O)(=O)CCNC(=O)C(c3ccccc3)c3ccccc3)CC2)cc1 | inactive
35 | CC[C@]1([C@H]2O[C@@H]([C@@H]3O[C@](O)(CO)[C@@H](C)C[C@H]3C)C[C@H]2C)CC[C@@H]([C@]2(C)CC[C@@]3(C[C@@H](O)[C@@H](C)[C@@H]([C@H](C)[C@H](OC)[C@H](C)C(=O)O)O3)O2)O1 | inactive
36 | COc1ccc2c(c1)C(=O)Nc1cc(Cl)ccc1N2 | 12.6 µM (active)
37 | C=C(C)C(=O)Nc1cccc(C2=NOC3(C2)C[C@H](C(N)=O)N(C(=O)C(c2ccccc2)c2ccccc2)C3)c1 (stereo partly drawn) | 14.1 µM (active)
38 | COc1ccc(CCC(=O)NCCc2csc(-c3ccc(Cl)cc3)n2)cc1 | inactive
39 | O=S(=O)(/C=C/c1ccccc1)N1CCNCC1 | inactive
40 | Cc1ccc(CN2CCC(CNC(=O)c3cnn(-c4ccccc4Cl)c3C3CCN(C(=O)OC(C)(C)C)CC3)CC2)cc1 | inactive
41 | CC(=O)OC[C@H]1O[C@@H](O[C@H]2[C@H](O)[C@@H](OC(=O)c3ccccc3C(=O)O)[C@H](O)O[C@@H]2COC(C)=O)[C@H](O)[C@@H](OC(=O)c2ccccc2C(=O)O)[C@@H]1O | inactive
42 | CCCCCCCCCCCCCCCCO | inactive
43 | Cc1cc(C)c2nc(-c3ccco3)cc(C(=O)O)c2c1 | 11.2 µM (active)
44 | CCC(C)Nc1oc(-c2ccc(COc3ccc(Cl)cc3)o2)nc1C#N (stereo not drawn) | inactive
45 | COc1cc(Cl)c(C)cc1Nc1nnc(-n2nc(C)cc2C)c2ccccc12 | inactive
46 | NCCCCC(N)C(=O)O (stereo not drawn) | inactive

Row | Compound | Potency
47 | CCN(CC)S(=O)(=O)c1ccc2c3c(cccc13)C(=O)S2 | inactive
48 | CC(O)COc1ccccc1 (stereo not drawn) | inactive
49 | CCOC(=O)C1=CCC2C(=O)N(Cc3ccccc3)C(=O)C12 (stereo not drawn) | inactive
50 | O=C(CCSCc1ccccc1F)N1CCN(c2ccc(Cl)cc2)CC1 | inactive
51 | CC1(C)OC[C@@H](COC(=O)CCc2ccc(OC[C@@H](O)CNCCNC(=O)N3CCOCC3)cc2)O1 | inactive
52 | CCCc1c2oc(C(=O)O)cc(=O)c2cc2c(=O)cc(C(=O)O)n(CC)c12 | inactive
53 | CCc1cc2c(cc3c(=O)n(CC(=O)N4CCN(c5cc(Cl)ccc5C)CC4)ncn32)s1 | inactive
54 | NNc1nnc(NN)c2ccccc12 | inactive
55 | O=C(Nc1ccccc1Cl)/C(Cl)=C(\Cl)S(=O)c1ccccc1 (stereo not drawn) | 1.78 µM (active)
56 | COc1ccc(Br)cc1CNC(=O)c1cc(=O)[nH]c2ccc(S(=O)(=O)N3CCCC3)cc12 | inactive
57 | Oc1ccc(Cl)c2c1CCC2 | inactive
58 | Cc1cc(C)c2c(c1)c(C)cc1nnc(SCC(=O)NCc3ccco3)n12 | inactive
59 | FC(F)(F)COc1nc(N2CCCCC2)nc(N2CCNCC2)n1 | inactive
60 | CCOc1cccc2c1N[C@@H](c1ccc(C(=O)O)cc1)[C@H]1CC=C[C@@H]21 | 3.98 µM (active)
61 | CC1(C)NC(=O)N(CC(=O)Nc2ccc(-c3ccccc3)cc2)C1=O | inactive
62 | COc1ccnc(C[S@@](=O)[C@@H]2Nc3ccc(OC(F)F)cc3N2)c1OC | inactive
63 | CC(C)(C)C(=O)NCCCNc1ccc([N+](=O)[O-])cc1 | inactive
64 | Cc1c(Cl)cccc1NC(=O)C1CCCN(C(=O)c2cnn(-c3ccccc3)c2-n2cccc2)C1 (stereo not drawn) | inactive
65 | COc1cc(/C=C2/SC(=S)N(Cc3ccccc3)C2=O)cc(OC)c1O | 20 µM (active)
66 | COc1cccc(-c2coc3cc4oc(=O)c(CC(=O)O)c(C)c4cc23)c1 | inactive
67 | NC(=O)C(=O)N/N=C/c1ccc([N+](=O)[O-])o1 | inactive
68 | COc1ccc(/C=N/NC(=O)Cn2cc(C(F)(F)F)ccc2=O)cc1 | inactive
